Data as given in PubChem BioAssay (EPA / NIEHS).
Calls of active or inactive are those of the source. Rule for the calls, unless noted: active = hit-call score of the fitted dose curve at least 0.9, where 1 is the maximum; inactive = score below 0.9.

Key:
[1] = system: SRY-box transcription factor 17 (SOX17) Protein Expression, Deisenroth Lab, SOX17 (gene 64321); assay: CCTE_Deisenroth_DEVTOX-GLR_legacy_Sox17: (Legacy) CCTE's DevTox GLR-Endo Assay Evaluation of SRY-box transcription factor 17 (SOX17) Protein Expression, Deisenroth Lab (AID 2284341); conditions: actives raise or lower the signal
Outline: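 RUES2-GLR human pluripotent cells, seeded 24 h, then differentiated 48 h in defined media with two chemical exposures 24 h apart (1 nM - 200 uM, 10 points). Sox17+ fraction from high-content fluorescence imaging; bidirectional fit versus 0.2% DMSO.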

[2] = system: SRY-box transcription factor 2 (SOX2) Protein Expression, Deisenroth Lab, SOX2 (gene 6657); assay: CCTE_Deisenroth_DEVTOX-GLR_legacy_Sox2: (Legacy) CCTE's DevTox GLR-Endo Assay Evaluation of SRY-box transcription factor 2 (SOX2) Protein Expression, Deisenroth Lab (AID 2284346)
Outline: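 hPSC RUES2-GLR, 384-well; 24 h seed → 48 h endoderm differentiation, 2 doses q24h, 1 nM–200 uM. Fix, nuclear dye, 5 fields/well. Sox2+ cells/cell count; cell positive if >5x BMAD over endoderm ctrl; gain direction vs DMSO.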

[3] = Tanguay_ZF_120hpf_MO24: Oregon State University Tanguay Lab 24 Hour Post-fertilization zebrafish Assay for Mortality (AID 2284389)
Outline: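 Dechorionated wild-type zebrafish embryos, 1 per well, statically exposed from 6 hpf at 28C, 0.64% DMSO final. Mortality scored as binary present/absent at 24 hpf by brightfield microscopy, relative to DMSO.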

[4] = Tanguay_ZF_120hpf_CRAN: Oregon State University Tanguay Lab 120 Hour Post-fertilization zebrafish Assay for Craniofacial Malformation (AID 2284397)
Outline: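 Dechorionated Tropical 5D wild-type zebrafish embryos, one per well, were statically exposed from 6 to 120 hpf at 28C in 0.64% DMSO, with 5uM trimethyltin chloride as positive control. Craniofacial malformation was scored present/absent by brightfield microscopy, relative to DMSO.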

[5] = Tanguay_ZF_120hpf_AXIS: Oregon State University Tanguay Lab 120 Hour Post-fertilization zebrafish Assay for Axial Malformation (AID 2284398)
Outline: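 Dechorionated 5D wild-type zebrafish embryos exposed statically, one per well, from 6 to 120 hpf at 28C, 0.64% DMSO. Axial malformation scored as present/absent by brightfield microscopy at 120 hpf; dead embryos not scored.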

[6] = Tanguay_ZF_120hpf_MORT: Oregon State University Tanguay Lab 120 Hour Post-fertilization zebrafish Assay for Mortality (AID 2284399)
Outline: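 Dechorionated wild-type Tropical 5D zebrafish embryos, one per well from 6 hpf, static exposure to 120 hpf at 28C in sealed dark plates, 0.64% DMSO final. Mortality scored as binary by brightfield at 24 and 120 hpf.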

[7] = Tanguay_ZF_120hpf_EDEM: Oregon State University Tanguay Lab 120 Hour Post-fertilization zebrafish Assay for Edema Malformation (AID 2284400)
Outline: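 Dechorionated Tropical 5D wild-type embryos, one per well, statically exposed from 6 to 120 hpf at 28C in 0.64% DMSO. Edema scored present/absent by brightfield microscopy at 120 hpf; dead embryos not scored; fit versus DMSO.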

[8] = Tanguay_ZF_120hpf_MUSC: Oregon State University Tanguay Lab 120 Hour Post-fertilization zebrafish Assay for Muscle Malformation (AID 2284401)
Outline: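 Dechorionated Tropical 5D wild-type zebrafish embryos exposed statically from 6 to 120 hpf at 28C, one per well, in 0.64% DMSO. Muscle malformation scored present/absent by brightfield microscopy at 120 hpf, fitted against DMSO.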

[9] = Tanguay_ZF_120hpf_BRN: Oregon State University Tanguay Lab 120 Hour Post-fertilization zebrafish Assay for Brain Region Malformation (AID 2284402)
Outline: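 Dechorionated wild-type Tropical 5D zebrafish embryos exposed statically from 6 to 120 hpf at 28C, one per well, 0.64% DMSO final. Brain malformation scored at 120 hpf by brightfield as present/absent; dead embryos not scored.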

SERPINA7 (gene 6906) = assay: CCTE_GLTED_hTBG: CCTE's human Thyroxine-binding Globulin (TBG) Inhibition Assay, Great Lakes Toxicology and Ecology Division (GLTED) Lab (AID 2284343; active = hit-call score of the fitted dose curve at least 0.9, where 1 is the maximum;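 note: active chemicals lower fluorescence versus DMSO baseline by displacing probe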)
Outline: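 hTBG + test chem, 2 h; ANSA probe displacement; fluorescence readout ex380/em475; DMSO = neg ctrl/baseline; cell-free.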

Measured: AC50

O=P1(N(CCCl)CCCl)NCCCO1 (stereo not given)
inactive: [1] | [2]

OCC(F)(F)OC(F)(F)C(F)(F)OC(F)(F)CO
not listed: [1] | [2] | SERPINA7 (gene 6906)
inactive: all other assays above

CCOc1ccc(C(C)(C)COCc2cccc(Oc3ccccc3)c2)cc1
inactive: SERPINA7 (gene 6906)

FC(F)(F)C(F)(C(F)(F)F)C(F)(F)C(F)(F)CC1CO1 (stereo not given)
not listed: [1] | [2] | SERPINA7 (gene 6906)
inactive: all other assays above

NC(=O)C(F)(F)C(F)(F)F
not listed: [1] | [2] | SERPINA7 (gene 6906)
inactive: all other assays above

O=C(O)C(F)(F)OC(F)(F)C(F)(F)OC(F)(F)F
not listed: [1] | [2] | SERPINA7 (gene 6906)
inactive: all other assays above

O=S(=O)(F)C(F)(F)C(F)(F)C(F)(F)C(F)(F)C(F)(F)C(F)(F)C(F)(F)C(F)(F)F
not listed: [1] | [2] | SERPINA7 (gene 6906)
inactive: all other assays above

OCC(F)(F)OC(F)(F)C(F)(F)OC(F)(F)C(F)(F)OC(F)(F)CO
active: SERPINA7 (gene 6906) 44.1 µM | [3] 64.9 µM | [4] 28.9 µM | [5] 36.7 µM | [6] 57.6 µM | [7] 28.9 µM | [8] 36.7 µM
inactive: [9]

CCCCc1ccc(O)cc1
active: SERPINA7 (gene 6906) 63 µM

O=P(Oc1ccccc1)(Oc1ccccc1)Oc1ccccc1
active: SERPINA7 (gene 6906) 3.18 µM

OCC(F)(F)OC(F)(F)C(F)(F)OC(F)(F)C(F)(F)OC(F)(F)F
not listed: [1] | [2] | SERPINA7 (gene 6906)
inactive: all other assays above
